Data reported in PubChem BioAssay.
Activity calls are given as the source filed them. Unless noted, the rule behind the calls is not given here.

Columns and labels:
[1] = tested on: Wnt5a (protein binding on small-molecule microarray); experiment: Wnt5a binders on small-molecule microarray, primary screen, biophysical, 635/667 nm fluorescence (AID 1142); conditions: 635 nm fluorescence, higher = more signal;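 note: fluorescence read at 667 nm with signal to noise per printed feature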
[2] = cell viability in Huh7 cells, primary screen, cytotoxicity control for HCV replication inhibitor project, CellTiter-Glo luminescence, basal, 48 h (AID 1143); conditions: Huh7 HCV replicon, higher = more signal, called active from +8 up or from −8 down;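 note: Huh7 hepatoma cells carrying a hepatitis C replication reporter with no stimulus; test concentration not given here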
[3] = P. aeruginosa biofilm formation inhibitors, primary screen, PAO1 strain, BacTiter-Glo luminescence, LB-PBS (AID 1144); conditions: 12 h, higher = more signal
[4] = CREB reporter modulators without forskolin, primary screen, cell-based, PC12, CRE-LacZ reporter, unstimulated (AID 1145); conditions: no forskolin, luminescence, 4.5 h, higher = more signal, called active from +8 up or from −8 down
[5] = CREB reporter modulators under forskolin, primary screen, cell-based, PC12, CRE-LacZ reporter, forskolin-stimulated (AID 1146); conditions: luminescence, 4.5 h, higher = more signal, called active from +8 up or from −8 down;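 note: PC12 cells with 6xCRE LacZ reporter stimulated by forskolin 10 µM; beta-galactosidase reporter signal reflecting CREB driven transcription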
[6] = target: Streptavidin (Streptomyces avidinii) (UniProt P22629); experiment: streptavidin binders on small-molecule microarray, primary screen, artefact control for SMM compound annotation, biophysical, 635/667 nm fluorescence (AID 1147); conditions: streptavidin binding, higher = more signal;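 note: signal reflects streptavidin binding to arrayed compounds as a control protein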
[7] = small-molecule binders of probe aInhba, primary screen, biochemical, small-molecule microarray, 635/667 nm fluorescence (AID 1148); conditions: higher = more signal;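 note: score merges 667nm spot fluorescence with signal-to-noise for antibody binding to printed compounds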
Torsin-1A (Homo sapiens) [8] = target: Torsin-1A (Homo sapiens) (UniProt O14656); experiment: torsin A binders from cell lysate, primary screen, small-molecule microarray, wild-type, 635/667 nm (AID 1149); conditions: COS7 hTOR1A-WT lysate, 635 nm fluorescence, higher = more signal
Torsin-1A (Homo sapiens) [9] = target: Torsin-1A (Homo sapiens) (UniProt O14656); experiment: small-molecule binders of mutant TOR1A in lysate, primary screen, cell lysate, small-molecule microarray, COS7 lysate, 635/667 nm fluorescence (AID 1150); conditions: COS7 hTOR1A mutant lysate, 635 nm fluorescence, higher = more signal;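 note: score pools 667 nm emission and signal to noise measuring lysate protein binding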
[10] = tested on: Sonic hedgehog protein (Shh); experiment: small-molecule binders of Shh protein, primary screen, biochemical, small-molecule microarray, 635/667 nm fluorescence (AID 1151); conditions: small-molecule microarray binding, 635 nm fluorescence; higher = more signal;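 note: Shh protein binding to compounds spotted on small-molecule microarray slides; score combines spot fluorescence intensity with signal-to-noise across triplicate slides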
[11] = E. coli DRC41 culture turbidity changes, primary screen, E. coli filamentation inducer project, strain DRC41, OD650, 48 h (AID 1152);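 note: E. coli MC1000 strain DRC41 lacking acrAB efflux pump and sulA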; conditions: E. coli DRC41 (acrAB sulA), higher = more signal, called active from +8 up or from −8 down
[12] = small-molecule binders of probe aLefty1, primary screen, biochemical, small-molecule microarray, 635/667 nm fluorescence (AID 1153); conditions: higher = more signal;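 note: score merges spot fluorescence with signal-to-noise ratio from the scanned slide images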
[13] = PSAC antagonists in infected red cells, primary screen, cell-based, P. falciparum Indochina, OD700, 1 h (AID 1154); conditions: P. falciparum Indochina infected RBC osmotic lysis, higher = more signal, called active from +8 up or from −8 down
[14] = PSAC antagonists in infected red cells, primary screen, cell-based, P. falciparum Indochina, OD700, 2 h (AID 1155);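 note: lysis reports solute entry through the parasite surface anion channel PSAC; channel blockers reduce lysis of infected cells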; conditions: P. falciparum Indochina infected erythrocytes, osmotic lysis OD700; higher = more signal, called active from +8 up or from −8 down
[15] = osmotic lysis modulators in infected erythrocytes, primary screen, PSAC antagonist project, cell-based, P. falciparum Indochina, OD700, 3 h (AID 1156); conditions: higher = more signal, called active from +8 up or from −8 down
[16] = PSAC antagonists in infected red cells, primary screen, cell-based, P. falciparum Indochina, OD700, 18 h (AID 1157); conditions: P. falciparum Indochina infected erythrocytes, osmotic lysis OD700, 18 h; higher = more signal, called active from +8 up or from −8 down
[17] = modulators of S6 phosphorylation in cells, primary screen, cell-based, A549, cytoblot, luminescence, serum-stimulated (AID 1158); conditions: A549 phospho-S6 cytoblot, 5 h, higher = more signal;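 note: serum-stimulated A549 lung adenocarcinoma cells; signal is phosphorylated S6 detected by cytoblot immunostaining with HRP secondary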
[18] = target: NADPH oxidase 2 (Homo sapiens) (UniProt P04839); experiment: NOX2-dependent H2O2 signal modulators, primary screen, NOX inhibitor project, cell-based, HEK293-NOX2, PMA-stimulated, Amplex Red fluorescence (AID 1159); conditions: 45 min, higher = more signal, called active from +8 up or from −8 down; note: test concentration not given here
[19] = target: NADPH oxidase 4 (Homo sapiens) (UniProt Q9NPH5); experiment: NOX4-dependent H2O2 signal modulators, primary screen, NOX inhibitor project, cell-based, HEK293-NOX4, tetracycline-induced, Amplex Red fluorescence (AID 1160); conditions: 45 min, higher = more signal, called active from +8 up or from −8 down
[20] = target: NADPH oxidase 5 (Homo sapiens) (UniProt Q96PH1); experiment: NOX5-dependent H2O2 signal modulators, primary screen, NOX inhibitor project, cell-based, HEK293-NOX5, Amplex Red fluorescence (AID 1161); conditions: HEK293-NOX5, ionomycin, 45 min, higher = more signal
Chain of NADPH oxidase 5 (Homo sapiens) (Q96PH1 whole entry, looked up): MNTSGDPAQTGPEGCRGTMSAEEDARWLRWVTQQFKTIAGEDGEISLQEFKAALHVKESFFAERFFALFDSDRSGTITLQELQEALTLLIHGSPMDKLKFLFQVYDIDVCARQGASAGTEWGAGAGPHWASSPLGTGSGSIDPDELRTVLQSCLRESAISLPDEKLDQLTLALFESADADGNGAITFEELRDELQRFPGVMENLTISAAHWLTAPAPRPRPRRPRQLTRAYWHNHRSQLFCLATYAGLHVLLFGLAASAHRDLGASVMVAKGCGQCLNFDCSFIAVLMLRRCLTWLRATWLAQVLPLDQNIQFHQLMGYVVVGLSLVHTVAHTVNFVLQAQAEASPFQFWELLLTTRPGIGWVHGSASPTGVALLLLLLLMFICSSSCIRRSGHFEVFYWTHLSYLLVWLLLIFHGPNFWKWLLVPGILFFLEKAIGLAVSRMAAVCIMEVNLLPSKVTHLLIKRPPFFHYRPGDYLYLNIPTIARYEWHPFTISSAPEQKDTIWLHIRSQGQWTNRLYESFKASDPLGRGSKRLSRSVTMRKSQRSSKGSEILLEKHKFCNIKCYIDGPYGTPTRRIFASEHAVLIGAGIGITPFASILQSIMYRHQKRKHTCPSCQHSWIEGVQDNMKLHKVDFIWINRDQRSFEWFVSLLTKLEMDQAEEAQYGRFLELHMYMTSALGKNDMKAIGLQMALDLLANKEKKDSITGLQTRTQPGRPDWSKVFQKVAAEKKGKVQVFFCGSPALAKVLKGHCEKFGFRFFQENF

Chain of Streptavidin (Streptomyces avidinii) (P22629 whole entry, looked up): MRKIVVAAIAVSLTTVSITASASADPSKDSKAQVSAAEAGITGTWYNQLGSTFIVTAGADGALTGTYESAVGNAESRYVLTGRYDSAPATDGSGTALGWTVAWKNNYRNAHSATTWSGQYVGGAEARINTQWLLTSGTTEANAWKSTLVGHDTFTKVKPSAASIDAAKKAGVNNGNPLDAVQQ
Chain of NADPH oxidase 2 (Homo sapiens) (P04839 whole entry, looked up): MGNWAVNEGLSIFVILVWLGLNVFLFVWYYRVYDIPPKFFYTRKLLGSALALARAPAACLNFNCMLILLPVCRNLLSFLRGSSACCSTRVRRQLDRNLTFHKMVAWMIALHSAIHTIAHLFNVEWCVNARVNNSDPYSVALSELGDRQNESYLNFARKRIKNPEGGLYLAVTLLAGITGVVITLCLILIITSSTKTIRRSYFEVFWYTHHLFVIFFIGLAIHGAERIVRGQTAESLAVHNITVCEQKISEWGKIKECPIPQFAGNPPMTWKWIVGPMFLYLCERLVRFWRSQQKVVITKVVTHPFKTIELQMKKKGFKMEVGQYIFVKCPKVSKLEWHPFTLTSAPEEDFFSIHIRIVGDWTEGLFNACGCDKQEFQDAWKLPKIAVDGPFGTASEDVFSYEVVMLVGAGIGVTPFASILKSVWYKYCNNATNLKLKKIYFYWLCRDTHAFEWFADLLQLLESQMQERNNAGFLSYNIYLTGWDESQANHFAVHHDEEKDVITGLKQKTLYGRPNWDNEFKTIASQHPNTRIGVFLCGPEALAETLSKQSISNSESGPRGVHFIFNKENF
Chain of NADPH oxidase 4 (Homo sapiens) (Q9NPH5 whole entry, looked up): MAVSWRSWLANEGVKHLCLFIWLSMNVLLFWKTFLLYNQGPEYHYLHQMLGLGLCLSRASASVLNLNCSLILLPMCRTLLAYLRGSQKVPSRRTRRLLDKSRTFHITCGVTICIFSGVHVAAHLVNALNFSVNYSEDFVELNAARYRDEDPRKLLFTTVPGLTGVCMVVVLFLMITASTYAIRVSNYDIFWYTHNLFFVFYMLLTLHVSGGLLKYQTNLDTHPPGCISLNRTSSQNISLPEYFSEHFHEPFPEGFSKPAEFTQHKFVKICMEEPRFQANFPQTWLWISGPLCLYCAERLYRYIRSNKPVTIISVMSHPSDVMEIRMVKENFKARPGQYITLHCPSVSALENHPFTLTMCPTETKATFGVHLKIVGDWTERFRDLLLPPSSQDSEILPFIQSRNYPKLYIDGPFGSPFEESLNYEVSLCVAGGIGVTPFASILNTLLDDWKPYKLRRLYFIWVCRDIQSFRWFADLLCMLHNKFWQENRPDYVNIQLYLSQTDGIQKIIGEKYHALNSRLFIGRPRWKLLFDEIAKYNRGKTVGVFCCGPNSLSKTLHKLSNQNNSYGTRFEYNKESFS
Chain of Torsin-1A (Homo sapiens) (O14656 whole entry, looked up): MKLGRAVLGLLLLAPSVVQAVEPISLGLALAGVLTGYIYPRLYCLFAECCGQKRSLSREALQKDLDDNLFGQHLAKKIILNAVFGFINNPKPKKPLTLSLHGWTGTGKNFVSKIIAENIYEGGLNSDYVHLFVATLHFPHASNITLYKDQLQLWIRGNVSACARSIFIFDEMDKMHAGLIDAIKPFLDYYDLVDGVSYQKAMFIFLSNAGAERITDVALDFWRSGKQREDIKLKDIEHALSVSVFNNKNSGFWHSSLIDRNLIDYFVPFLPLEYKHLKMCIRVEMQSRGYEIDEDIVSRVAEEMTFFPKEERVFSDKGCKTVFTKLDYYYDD

| SMILES | composite z-score [1] | z-score [2] | z-score [3] | z-score [4] | z-score [5] | composite z-score [6] | composite z-score [7] | composite z-score (Torsin-1A (Homo sapiens) [8]) | composite z-score (Torsin-1A (Homo sapiens) [9]) | composite z-score [10] | z-score [11] | composite z-score [12] | z-score [13] | z-score [14] | z-score [15] | z-score [16] | z-score [17] | z-score [18] | z-score [19] | z-score [20] |
| --- | --- | --- | --- | --- | --- | --- | --- | --- | --- | --- | --- | --- | --- | --- | --- | --- | --- | --- | --- | --- |
| N#Cc1ccc(C(O)C2C=CC3C(=O)NC(=O)C3N2Nc2ccc(Cl)cc2Cl)cc1 (stereo not given) | -0.0844 | 0.199 (inactive) | -0.376 (inactive) | 0.629 (inactive) | -0.728 (inactive) | 0.865 | 0.104 | -0.404 | 0.0924 | -0.855 | -1.18 (inactive) | 0.243 | 13.7 (active) | 2.42 (inactive) | 2.15 (inactive) | 1.39 (inactive) | -1.29 | -1.23 (inactive) | -5.23 (inactive) | -2.75 |
| Cc1ccc(S[C@]2(C(=O)NC3CC3)CC(=O)N(C(C)C)[C@@H]2c2ccc(CO)cc2I)cc1 | -0.385 | -4.82 (inactive) | -1.21 (inactive) | 0.299 (inactive) | 1.42 (inactive) | -0.677 | -0.394 | 0.778 | 0.652 | 0.677 | 0.839 (inactive) | -0.703 | 5.84 (inactive) | -0.558 (inactive) | 0.927 (inactive) | -1.31 (inactive) | 2.32 | 0.828 (inactive) | -1.91 (inactive) | -2.33 |
| CN1C(=O)C2C(C1=O)C1C=C(CCCO)C2C(C2CC2)N1Cc1cccc(OC(F)(F)F)c1 (stereo not given) | -0.317 | -0.591 (inactive) | 0.55 (inactive) | -0.348 (inactive) | 1.3 (inactive) | 0.851 | -0.101 | 1.03 | 1.76 | -0.525 | -0.771 (inactive) | -0.295 | 1.34 (inactive) | 0.505 (inactive) | 0.627 (inactive) | 0.402 (inactive) | -0.546 | 0.561 (inactive) | 0.568 (inactive) | 1.2 |
| COc1ccc(C(=O)Nc2ccc(CN3C(=O)[C@@]4(O[C@@H](CCn5cc(CCO)nn5)[C@H]([Si](C)(C)c5ccc(OC)cc5)[C@H]4C)c4ccccc43)cc2)cc1 | 0.236 | -7.97 (inactive) | 0.173 (inactive) | 6.94 (inactive) | -0.632 (inactive) | 0.421 | -0.0791 | 0.671 | 0.411 | 1.4 | -2.53 (inactive) | 0.232 | 27.6 (active) | 16.4 (active) | 2.35 (inactive) | 1.43 (inactive) | -0.368 | -1.81 (inactive) | 0.515 (inactive) | 3.12 |
| COc1ccc([Si](C)(C)[C@@H]2[C@@H](CC(=O)N3Cc4ccccc4C[C@H]3CO)O[C@]3(C(=O)N(Cc4cccc(N5CCOC5=O)c4)c4ccccc43)[C@H]2C)cc1 | 0.244 | -4.12 (inactive) | 0.291 (inactive) | -0.491 (inactive) | -0.318 (inactive) | -0.281 | -0.0581 | 0.846 | 0.737 | 2.11 | -0.207 (inactive) | 0.647 | 5.29 (inactive) | 1.06 (inactive) | 0.599 (inactive) | 0.548 (inactive) | 0.114 | -2.65 (inactive) | 1.1 (inactive) | -1.02 |
| COC(=O)[C@@]1(Cc2ccccc2)N=C(c2ccc(OCCCO)cc2)O[C@H]1c1ccccc1CN=[N+]=[N-] | 0.289 | -5.03 (inactive) | -0.621 (inactive) | -0.435 (inactive) | -1.97 (inactive) | -0.12 | 0.0227 | 0.009 | 0.668 | 1.88 | 1.11 (inactive) | 0.313 | 23 (active) | 7.26 (inactive) | -0.202 (inactive) | 2.21 (inactive) | 0.239 | -6.02 (inactive) | -0.914 (inactive) | -3.31 |
| NC(=O)NCC#Cc1ccc2c(c1)[C@]1(C(=O)N2)[C@H](c2ccc(OCCO)cc2)N2[C@H](c3ccccc3)[C@H](c3ccccc3)OC(=O)[C@H]2[C@@H]1C(=O)O | -0.129 | -4.1 (inactive) | -0.626 (inactive) | 0.155 (inactive) | -0.719 (inactive) | -0.204 | -0.128 | -0.101 | 0.141 | -0.501 | 0.53 (inactive) | -0.0536 | 2.54 (inactive) | -0.7 (inactive) | 0.623 (inactive) | -1.3 (inactive) | 1.61 | 1.97 (inactive) | 0.325 (inactive) | -0.441 |
| C=CC1c2cc(O)c(OC)cc2CCN1C (stereo not given) | -0.148 | 0.235 (inactive) | 0.51 (inactive) | 0.182 (inactive) | -0.439 (inactive) | -0.0377 | -0.0695 | -0.45 | -0.231 | -0.881 | -0.664 (inactive) | -0.101 | 0.994 (inactive) | -0.152 (inactive) | -0.969 (inactive) | -0.214 (inactive) | -0.466 | -4.27 (inactive) | -2.63 (inactive) | -3.08 |
| COCCCNC(=O)[C@@H]1c2ccccc2C(=O)N(Cc2ccc(OC(F)(F)F)cc2)[C@H]1c1ccc(CO)cc1 | 0.53 | -0.429 (inactive) | 0.0789 (inactive) | 0.674 (inactive) | 0.0988 (inactive) | -0.0096 | -0.0221 | 0.0966 | 0.281 | 1.09 | -0.771 (inactive) | 0.0271 | 1.93 (inactive) | 0.566 (inactive) | 0.913 (inactive) | 0.303 (inactive) | 0.0296 | -0.385 (inactive) | 0.915 (inactive) | 1.91 |
